Shown are actives, neighbours in structure and some others; about 7.5% of the full set was active somewhere.
Rab9 promoter act – activators of Rab9 promoter; Huh7 Rab9 promoter-luciferase reporter, luminescence, 24 h; Potency, µM (highest dose often 9.22 µM), actives largely listed as activators; 320,000 tested, 2.8% active; also: nearly all actives have a fitted effect of over 60% in size
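Huh7 reporter line, Rab9 promoter upstream of luciferase. Compound exposure 24 h at 37 °C in reduced-serum medium with 10% FBS. Read-out: luminescence.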
FLuc counter – counter-screen for miR-21 project: firefly luciferase inhibitors or activators. Potency, µM (titrated, usually from 57.5 µM), usual class: inhibitors. purified FLuc, Km substrates, luminescence inhibition. 360,000 tested, 6.9% active. AID 588342. P08659; also: nearly all actives have a fitted effect of over 55% in size
Target sequence (P08659 whole entry, looked up): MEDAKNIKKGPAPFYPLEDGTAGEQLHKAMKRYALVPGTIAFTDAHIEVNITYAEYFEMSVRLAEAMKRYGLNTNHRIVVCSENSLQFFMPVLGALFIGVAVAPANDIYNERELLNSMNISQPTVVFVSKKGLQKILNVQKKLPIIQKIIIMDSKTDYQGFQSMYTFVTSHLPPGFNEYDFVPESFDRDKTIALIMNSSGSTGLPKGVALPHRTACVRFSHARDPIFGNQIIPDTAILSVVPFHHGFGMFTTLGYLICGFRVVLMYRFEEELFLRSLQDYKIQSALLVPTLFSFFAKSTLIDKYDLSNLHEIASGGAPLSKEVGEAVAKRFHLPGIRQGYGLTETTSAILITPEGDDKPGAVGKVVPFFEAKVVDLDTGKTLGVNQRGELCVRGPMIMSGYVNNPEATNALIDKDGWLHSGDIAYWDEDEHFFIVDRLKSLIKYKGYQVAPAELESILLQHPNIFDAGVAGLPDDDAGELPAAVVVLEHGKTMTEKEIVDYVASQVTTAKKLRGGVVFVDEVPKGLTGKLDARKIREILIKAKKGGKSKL
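Purified P. pyralis luciferase (10nM final) with 10uM D-luciferin and 10uM ATP (Km levels) in 50mM Tris acetate pH 7.5, 10mM Mg acetate, 0.01% Tween-20, 0.05% BSA; qHTS 6-point titration, ~60 µM downward; luminescence read.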
NPC1 promoter act – NPC1 promoter activation; Huh7 NPC1 promoter luciferase reporter, 24 h; Potency, µM (titrated, usually from 9.22 µM), most hits filed as activators; 320,000 tested, 2.4% active; AID 485313; also: nearly all actives have a fitted effect of over 60% in size
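Huh7 cells stably carrying NPC1 promoter–luciferase, plated in Opti-MEM with 10% FBS for 2 h, were exposed to compound in DMSO for 24 h at 37 °C; luciferase reagent was added for 10 min and luminescence read.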
SMN2 splice enh – enhancers of SMN2 splice variant expression; HEK293 SMN2-luciferase splicing reporter, luminescence, 30-36 h; Potency, µM (highest dose often 46.1 µM), actives largely listed as activators; 210,000 tested, 2.8% active; AID 1458; also: nearly all actives have a fitted effect of over 55% in size
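qHTS luciferase splicing reporter: luminescence rises when SMN2 exon 7 is included in transfected HEK293 cells. Compound exposure lasted 30-36 h at 37C, with 4.5 mM final sodium butyrate as control, followed by a ONE-Glo read.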
KinaseGlo FLuc – Kinase-Glo luciferase inhibition (counter-screen); Q27757; Kinase-Glo luciferase, ATP luminescence, 8 min; Potency, µM (titrated, usually from 38.3 µM), most hits filed as inhibitors; 200,000 tested, 0.28% active; AID 1379; also: nearly all actives have a fitted effect of over 60% in size
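Compounds were added to a substrate mix at pH 7.2 (50 mM imidazole, 10 uM ATP, within the enzyme's linear range), followed by Kinase-Glo detection reagent; luminescence was measured after 8 minutes at ambient temperature.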
ELG1 genotoxic – induces genotoxicity in HEK293T cells with luciferase-tagged ELG1 | HEK293T ELG1-luciferase reporter, luminescence, 16 h | Potency, µM (titrated, usually from 46 µM), hits mostly activators | 330,000 tested, 1.3% active; also: nearly all actives have a fitted effect of over 60% in size
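HEK293T cells expressing luciferase-tagged ELG1 were treated with compound or DMSO for 16 hr at 37°C. Luciferase activity was then read after 30 min with ONE-Glo at room temperature; rising signal flags genetic stress.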
Of the large screens only hits and unclear results are named; the others gave an inactive call; ! = not confirmed by another sample. Calls follow the shape of the dose curve; as a rule, active = well fitted curve in the direction sought with a large enough effect; inconclusive = small, poorly fitted or top-dose-only effect, or another doubt; inactive = no such curve, though single readings can be large; an effect the other way counts as inactive or inconclusive.

COc1cc(C2Nc3cccc4cccc(c34)N2)cc(OC)c1OC(C)=O	FLuc counter 17µM
O=C(CN1CCSc2ccccc21)NCc1ccccc1F	none (no result: Rab9 promoter act, NPC1 promoter act, SMN2 splice enh, KinaseGlo FLuc, ELG1 genotoxic)
O=C(c1ccc2c(Cl)c3c(nc2c1)CCCC3)N1CCN(c2ccccc2F)CC1	none (no result: Rab9 promoter act, NPC1 promoter act, KinaseGlo FLuc, ELG1 genotoxic)
Cc1nc(/C(N)=N/OC(=O)c2cccc(Cl)c2)c(C(F)(F)F)o1	FLuc counter inconclusive (no result: SMN2 splice enh, KinaseGlo FLuc)
Cc1ccc(C(=O)O/N=C(\N)c2nonc2N)cc1	FLuc counter 0.48µM, KinaseGlo FLuc 11µM, ELG1 genotoxic inconclusive
CC(C)(C)c1ccc(-c2cnco2)cc1	FLuc counter 16.9µM (no result: SMN2 splice enh, KinaseGlo FLuc)
CCCCOc1ccc(C(=O)N/N=C/c2cn[nH]c2-c2ccc(OC)c(OC)c2)cc1	FLuc counter 12µM
CCc1ccccc1NC(=O)C1CCCN(S(=O)(=O)c2ccc3c(c2)CC(C)N3C(C)=O)C1 (centres undefined)	none (no result: SMN2 splice enh, KinaseGlo FLuc)
O=C(NNC(=O)c1ccccc1O)c1ccc(Br)cc1	Rab9 promoter act inconclusive, FLuc counter 12µM, NPC1 promoter act inconclusive (no result: SMN2 splice enh, KinaseGlo FLuc)
Cc1nnc2ccc(-c3ccc(NC(=O)Cc4cccs4)cc3)nn12	ELG1 genotoxic inconclusive (no result: SMN2 splice enh, KinaseGlo FLuc)
CN1/C(=C\C=O)C(C)(C)c2ccccc21	none
Cc1ccn2c(NC(=O)c3ccccc3)c(-c3ccccc3)nc2c1	none (no result: SMN2 splice enh, KinaseGlo FLuc)
Cc1ccc(C2CCN(C(=O)Nc3ccc(F)cc3)C2)cc1 (centres undefined)	Rab9 promoter act inconclusive, FLuc counter 24µM, NPC1 promoter act inconclusive, ELG1 genotoxic inconclusive (no result: SMN2 splice enh, KinaseGlo FLuc)
Cc1ccc(C)c(OCC(=O)Nc2cccc(S(=O)(=O)NC3=NCCCCC3)c2)c1	none (no result: SMN2 splice enh, KinaseGlo FLuc)
O=C(O)COc1ccc(C(NC(=O)c2c(F)cccc2F)NC(=O)c2c(F)cccc2F)cc1	none (no result: SMN2 splice enh, KinaseGlo FLuc)
CCN(CC(=O)Nc1ccc(NC(C)=O)cc1)C(=O)Cc1ccc(S(=O)(=O)N2CCOCC2)s1	none (no result: SMN2 splice enh, KinaseGlo FLuc)
COc1ccc(-c2nc(CSCC(=O)NCc3ccco3)c(C)o2)cc1	FLuc counter 16.9µM
CC(C)c1ccc(C(=O)NNC(=O)C2C3CCC(C3)C2C(=O)O)cc1 (centres undefined)	Rab9 promoter act 1.3µM, FLuc counter 7.6µM, NPC1 promoter act 0.5µM, ELG1 genotoxic 4.6µM (no result: SMN2 splice enh, KinaseGlo FLuc)
CC(C)(C)c1ccc(C(=O)Nc2ncn[nH]2)cc1	Rab9 promoter act 2.5µM, FLuc counter 9.5µM, NPC1 promoter act 2.2µM, SMN2 splice enh 10µM, ELG1 genotoxic inconclusive
Cc1cc(C(=O)CSc2nnc(Nc3ccccc3)s2)c(C)n1CC1CCCO1 (centres undefined)	FLuc counter 11µM
COc1ccc(-c2cc(C(=O)Nc3cccc(O)c3)no2)cc1	Rab9 promoter act 3.98µM, FLuc counter 0.379µM, NPC1 promoter act inconclusive, ELG1 genotoxic inconclusive (no result: SMN2 splice enh, KinaseGlo FLuc)
C[C@H](NCCN(C)C)[C@@H]1CCC2C3CCc4cc(O)ccc4[C@H]3CCC21C (some centres undefined)	none (no result: Rab9 promoter act, FLuc counter, NPC1 promoter act, ELG1 genotoxic)
Oc1ccc(O)c(-c2cnns2)c1	FLuc counter 8.49µM
CCCCn1c(N)c(N(CCOC)C(=O)c2cccc(S(=O)(=O)N(C)c3ccc(C)cc3)c2)c(=O)[nH]c1=O	none (no result: SMN2 splice enh, KinaseGlo FLuc)
COc1ccc(N=C(C)C2=C(O)c3ccccc3C2=O)cc1	Rab9 promoter act 0.447µM, FLuc counter 0.953µM, NPC1 promoter act 0.708µM, SMN2 splice enh 5.01µM, ELG1 genotoxic 2.59µM
NNCCc1ccccc1	Rab9 promoter act 14µM!, FLuc counter inconclusive
Cc1ccn2c(c1)nc(=S)n2C(=O)c1ccccc1	Rab9 promoter act 0.251µM, FLuc counter 0.135µM, NPC1 promoter act 0.398µM, SMN2 splice enh 0.501µM, KinaseGlo FLuc inconclusive, ELG1 genotoxic inconclusive
CCOc1ccc(CC(=O)Nc2ccc(-c3ccc4nnc(C)n4n3)cc2)cc1	ELG1 genotoxic 21µM
Cc1ccc(COc2ccc(C)nc2[N+](=O)[O-])cc1	Rab9 promoter act 0.71µM, FLuc counter 2.4µM, NPC1 promoter act 0.79µM, ELG1 genotoxic 3.7µM (no result: SMN2 splice enh, KinaseGlo FLuc)
O=C(O)CSCC(=O)Nc1ccc(-c2nc3ccccc3s2)cc1	Rab9 promoter act inconclusive, FLuc counter 3µM, ELG1 genotoxic inconclusive (no result: SMN2 splice enh, KinaseGlo FLuc)
CCc1nc2oc3ccccc3c(=O)c2c(=O)n1-c1ccc(C)cc1	FLuc counter 16.9µM, ELG1 genotoxic inconclusive (no result: SMN2 splice enh, KinaseGlo FLuc)

High-throughput results (PubChem)
